From PubChem BioAssay AID1688 (National Center for Advancing Translational Sciences (NCATS), 2009)
Among all 220,000 compounds or so, about 2,400 (1.1%) were called active. Roughly 7% stayed inconclusive and do not appear here. This is one part of a sample in which actives are shown more often than they occur. The call rests on the fitted dose curve; in most records, active means well fitted inhibition curve with a large enough effect; inconclusive means small, poorly fitted or top-dose-only effect, or effect the other way; inactive means no such curve, though single readings can be large or run the other way.

Test: qHTS Multiplex Assay to Identify Dual Action Probes in a Cell Model of Huntington: Aggregate Formation (GFP); further: nearly all actives have a fitted effect of over 60% in size
Details: PC12 HttQ103-GFP aggregates, Acumen cytometry, 40 h; series mostly up to 9.22 µM; activity change, negative = inhibition: at the top concentration
Summary of the method: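 Multiplexed with ATP-based cell death, this channel scores GFP aggregates in PC12 cells expressing inducible HTTex1-Q103-GFP. Induction used 100 nM tebufenozide; compounds were tested in concentration series.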
On the % scale 0 is the no-effect control and ±100 the full control effect; potency means the concentration at half of the fitted maximal effect.

Activity change, negative = inhibition, inactive:
CCOc1cc2c(Cl)ncnc2c(OCC)c1OCC -18.2%
Cc1cc(C)cc(OCC(=O)O/N=C(\N)Cc2ccc([N+](=O)[O-])cc2)c1 -1.2%
NC(=O)C(=O)N/N=C/c1ccc([N+](=O)[O-])o1 -100% [at 46.1 µM]
FC(F)(F)c1ccc(-n2cn[nH]c2=S)cc1 -29%
COc1ccc(-c2cc(C(=O)NCc3ccco3)no2)cc1OC 10.5% [at 46.1 µM]
O=C(NNS(=O)(=O)Cc1ccccc1)c1ccc([N+](=O)[O-])cc1 -27.8%
O=C1C2C3C=CC(C3)C2C(=O)N1c1ccc(S(=O)(=O)Nc2nccs2)cc1 (stereo unspecified) 28.1%
C/C(Cc1ccccc1)=N\NC(=O)CNC(=O)c1ccc2c(c1)OCCO2 2.88%
Cc1nc2ccc(C(=O)O)cc2[nH]1 2.47% [at 46.1 µM]
Cc1nc2ccccc2c(-c2ccccc2)c1C(=O)c1ccccc1 -13.7% [at 46.1 µM]
COc1ccc(S(=O)(=O)N(CC(=O)N/N=C/c2ccccc2C(=O)O)c2ccccc2OC)cc1 12.6%
CC(C)(O)c1ccccc1CC[C@H](SCC1(CC(=O)O)CC1)c1cccc(/C=C/c2ccc3ccc(Cl)cc3n2)c1 6.98% [at 46.1 µM]
O=C(COc1ccccc1[N+](=O)[O-])N/N=C/c1ccc[nH]1 27.9%
Clc1ncn(CCOc2ccccc2)c1Cl -7.07%
COCCN1C2=C(COC(C)(C)C2)C(=S)NC1c1ccccc1 (stereo unspecified) 23.8%
COC(=O)c1cc(NC(=O)c2cccnc2)ccc1N1CCOCC1 1.39%
Cc1cc(NCc2cccnc2)no1 -1.89%
Cc1cc(=O)[nH]c(S)c1C#N -6.31%
Cc1ccc(NNC(=O)c2cccs2)cc1Cl 19%
CCOc1ccccc1N1CN(Cc2ccccc2)CNC1=S -10.6%
CCOC(=O)C(NC(C)=O)C(=O)Nc1ccc(OC)cc1 (stereo unspecified) 1.08%
Brc1ccc(-c2nn[nH]n2)cc1 11.1%
COc1cc(NC(=O)c2cccnc2SC)cc(OC)c1 -3.73% [at 46.1 µM]
COC(=O)c1ccccc1Sc1c(/C=N/OCc2ccc(Cl)cc2)c(C(F)(F)F)nn1C -26.1% [at 46.1 µM]
COCCN1C(=O)N[C@@H](c2ccccc2)C(C(=O)OC)=C1C 17.3% [at 46.1 µM]
Cn1nccc1CNC(=O)c1ccnn1C 17.5% [at 46.1 µM]

Potency, active:
O=C(Nc1cccc(C(F)(F)F)c1)c1cc(Br)cc(Br)c1O 5.01 µM
Cc1ccc(C(=O)O)cc1S(=O)(=O)NCC1CCCO1 (stereo unspecified) 3.98 µM
Cc1nc(CNS(=O)(=O)c2ccc(Oc3ccccc3)cc2)cs1 10 µM
Cn1nc(-c2ccc(Cl)cc2)c2cc(C(=O)NCc3ccco3)sc21 20 µM
Cc1nc(SCC(=O)N2CCc3ccccc3C2)c2c(C)c(C)sc2n1 14.1 µM
